# According to PubChem BioAssay AID623957 (NMMLSC, 2012):
# Active and inactive are the calls of the source.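 Rule for the calls: active = compounds whose fitted half-maximal concentration for lowering the signal is under 100 µM; inactive = the rest.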
# Assay: fluorescence change in empty-vector K562 cells, dose response, counter-screen for ABCB6 inhibitor project, cell-based, flow cytometry, cherry pick set 1 (AID 623957)
# Details: K562 vector-only cells, 1 h; series mostly up to 100 µM
row,Structure (SMILES),outcome
1,Cc1cccc(CS(=O)(=O)c2ncc(Cl)c(C(=O)Nc3c(C)cccc3C)n2)c1,inactive
2,Cc1ccc(NC(=O)c2nc(S(=O)(=O)Cc3ccccc3)ncc2Cl)cc1,inactive
3,O=C(CN1CCCCC1)Nc1cccc(Br)c1,inactive
4,CCC(C)NC(=O)CCc1nnc2ccc(N3CCC(C)CC3)nn12 (stereo unspecified),inactive
5,O=C(CCc1nnc2ccc(N3CCC4(CC3)OCCO4)nn12)N1CCCCC1,inactive
6,O=C(Nc1ccc(F)cc1)c1nc(S(=O)(=O)Cc2ccccc2)ncc1Cl,inactive
7,CC1CCN(c2ccc3nnc(CCC(=O)NC(C)C)n3n2)CC1,inactive
8,CC(C)CCNC(=O)CCc1nnc2ccc(N3CCC(C)CC3)nn12,inactive
9,COCCNC(=O)CCc1nnc2ccc(N3CCC(C)CC3)nn12,inactive
10,Cc1cccc(NC(=O)c2nc(S(=O)(=O)Cc3ccccc3)ncc2Cl)c1,inactive
11,Cc1cccc(CS(=O)(=O)c2ncc(Cl)c(C(=O)Nc3ccc(F)cc3)n2)c1,inactive
12,COC(=O)C(NC(=O)CCc1nnc2ccc(N3CCC(C)CC3)nn12)C(C)C (stereo unspecified),inactive
13,CN1CCN(C(=O)CCc2nnc3ccc(N4CCC5(CC4)OCCO5)nn23)CC1,inactive
14,CC1CC(C)CN(C(=O)CCc2nnc3ccc(N4CCCCC4)nn23)C1 (stereo unspecified),inactive
15,CCOC(=O)N1CCN(CC(=O)Nc2ccc(C)cc2)CC1,inactive
16,CCCNC(=O)CCc1nnc2ccc(N3CCC(C)CC3)nn12,inactive

row,Structure (SMILES),outcome
1,CC1CCN(c2ccc3nnc(CCC(=O)N4CCCCC4)n3n2)CC1,inactive
2,CCN(CC)CCNC(=O)CCc1nnc2ccc(N3CCC(C)CC3)nn12,inactive
3,CCOCCCNC(=O)CCc1nnc2ccc(N3CCCCC3)nn12,inactive
4,CCN(CC)S(=O)(=O)c1cccc(-n2c(O)c(C=Nc3ccccc3C(=O)O)c3ccccc3c2=O)c1,inactive
5,CCOC(=O)C1CCN(C(=O)CCc2nnc3ccc(N4CCN(C)CC4)nn23)CC1,inactive
6,CC1CCN(C(=O)CCc2nnc3ccc(N4CCC5(CC4)OCCO5)nn23)CC1,inactive
7,COC(=O)c1ccc(NC(=O)c2nc(S(=O)(=O)Cc3cccc(C)c3)ncc2Cl)cc1,inactive
8,CCOC(=O)CNC(=O)CCc1nnc2ccc(N3CCC(C)CC3)nn12,inactive
9,CCN1CCN(C(=O)CCc2nnc3ccc(N4CCC5(CC4)OCCO5)nn23)CC1,inactive
10,CC1CCN(c2ccc3nnc(CCC(=O)NCCCOC(C)C)n3n2)CC1,inactive
11,COC(=O)C(NC(=O)CCc1nnc2ccc(N3CCCCC3)nn12)C(C)C (stereo unspecified),inactive
12,CCOC(=O)C(C)NC(=O)CCc1nnc2ccc(N3CCCCC3)nn12 (stereo unspecified),inactive
13,COCCCNC(=O)CCc1nnc2ccc(N3CCC(C)CC3)nn12,inactive
14,CCc1ccc(CNC(=O)C2Cc3cc(S(=O)(=O)N4CCCC4)ccc3N2C(C)=O)cc1 (stereo unspecified),inactive
15,CCOC(=O)C(C)NC(=O)CCc1nnc2ccc(N3CCC(C)CC3)nn12 (stereo unspecified),inactive
